According to PubChem BioAssay AID488777 (Sanford-Burnham Center for Chemical Genomics, 2010):
Unmarked numbers belong to inactive results. The rule behind the calls is not given here.

Experiment: AlphaScreen signal interference by SUMOylation inhibitors, SAR follow-up, artefact control for SUMOylation inhibitor project, biochemical (AID 488777)
Conditions: purified counter-screen enzymes, TR-FRET, 60 min

Question: With `CCCCNC(=O)c1c(NC(=O)c2ccccc2)n(Cc2ccccc2)c2nc3ccccc3nc12` as the molecule, how does the IC50 read?
Answer: > 100 µM
